Active and inactive are the calls of the source.
biological target: NADPH oxidase 4 (Homo sapiens) (UniProt Q9NPH5); assay: compounds shifting NOX4 Amplex Red fluorescence – cell-based, HEK293-NOX4, tetracycline-induced, NOX inhibitor project, primary screen (AID 1160); details: HEK293-NOX4, Amplex Red H2O2 fluorescence, 45 min; higher = more signal, called active from +8 up or from −8 down
Sequence (Q9NPH5 whole entry, looked up): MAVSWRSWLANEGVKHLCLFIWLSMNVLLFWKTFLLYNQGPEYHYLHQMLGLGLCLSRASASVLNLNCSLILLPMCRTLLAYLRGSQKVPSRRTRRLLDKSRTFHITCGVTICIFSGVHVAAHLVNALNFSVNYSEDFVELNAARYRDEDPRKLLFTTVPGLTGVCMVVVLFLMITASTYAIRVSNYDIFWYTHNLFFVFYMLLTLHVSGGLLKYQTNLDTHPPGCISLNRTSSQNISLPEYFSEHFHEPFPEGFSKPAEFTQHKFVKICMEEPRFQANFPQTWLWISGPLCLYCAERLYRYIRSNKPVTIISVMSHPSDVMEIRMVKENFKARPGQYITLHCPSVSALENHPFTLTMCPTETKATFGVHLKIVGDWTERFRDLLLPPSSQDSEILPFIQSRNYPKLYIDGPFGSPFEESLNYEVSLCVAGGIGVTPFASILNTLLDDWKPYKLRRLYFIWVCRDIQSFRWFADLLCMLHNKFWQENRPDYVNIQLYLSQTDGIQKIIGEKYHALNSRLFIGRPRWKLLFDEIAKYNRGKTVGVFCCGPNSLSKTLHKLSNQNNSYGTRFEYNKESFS

**Q.** With CC(CO)N1C(=O)[C@@H]2C3C(=O)OCCC/C=C\[C@H]3OC23C=CCN(C(C)(C)C)C(=O)[C@@H]13 (some centres undefined) as the molecule, how does the z-score read?
**A.** Its z-score is -0.437 (inactive).

**Q.** For CC1CC/C=C\[C@H]2OC34C=CCN(C(C)(C)C)C(=O)[C@H]3N(C(C)CO)C(=O)[C@@H]4C2C(=O)O1 (some centres undefined), which z-score is on record?
**A.** The z-score was -0.812 (inactive).

**Q.** With COc1ccc(C#Cc2ccc3c(c2)[C@]2(C(=O)N3)[C@H](C(=O)Nc3nc4ccccc4s3)[C@H]3C(=O)O[C@H](c4ccccc4)[C@H](c4ccccc4)N3[C@@H]2c2ccc(O)cc2)cc1 as the molecule, how does the z-score read?
**A.** The z-score was 0.792 (inactive).

**Q.** For C=CCC(OC(C)=O)[C@@H]1[C@@H](N(Cc2ccc(-c3ccccc3)cc2)C(=O)Cc2ccc(OC)cc2)c2cc(OCCCO)ccc2N1C(=O)Cc1ccc2ccccc2c1 (some centres undefined), which z-score is on record?
**A.** The z-score was 1.09 (inactive).

**Q.** Which z-score does the source give for CN1C(=O)C2C=CC(C(O)C#Cc3ccccc3)N(N3CCCCC3)C2C1=O (centres undefined) here?
**A.** Its z-score is 0.191 (inactive).

**Q.** For C=CC(=C)[C@H]1Oc2ccccc2S(=O)(=O)N2CCC[C@@H]12, which z-score is on record?
**A.** Its z-score is -1.04 (inactive).

**Q.** How did the z-score turn out when C=CCC(OC(C)=O)[C@@H]1[C@@H](N(Cc2ccc(-c3cccc(C(F)(F)F)c3)o2)C(=O)c2ccc(C)cc2)c2cc(OCCCO)ccc2N1C(=O)Cc1ccc2ccccc2c1 (some centres undefined) was run?
**A.** Its z-score is 1.04 (inactive).

**Q.** Which z-score does the source give for COCCOC(=O)N1C(=O)[C@@]2(c3cc(C#CCC(C(=O)OC)C(=O)OC)ccc31)[C@H](C(=O)N1CCN(c3ncccn3)CC1)[C@H]1C(=O)O[C@H](c3ccccc3)[C@H](c3ccccc3)N1[C@@H]2c1ccccc1OCCO here?
**A.** The z-score was 0.851 (inactive).

**Q.** Which z-score does the source give for CC(C)=CCCC(C)=CC(O)C1C=CC2C(=O)N(C)C(=O)C2N1Nc1ccccc1 (centres undefined) here?
**A.** Its z-score is -3.97 (inactive).

biological target: NADPH oxidase 5 (Homo sapiens) (UniProt Q96PH1); assay: compounds shifting NOX5 Amplex Red fluorescence – cell-based, HEK293-NOX5, NOX inhibitor project, primary screen (AID 1161); details: HEK293-NOX5, ionomycin, 45 min, higher = more signal
Sequence (Q96PH1 whole entry, looked up): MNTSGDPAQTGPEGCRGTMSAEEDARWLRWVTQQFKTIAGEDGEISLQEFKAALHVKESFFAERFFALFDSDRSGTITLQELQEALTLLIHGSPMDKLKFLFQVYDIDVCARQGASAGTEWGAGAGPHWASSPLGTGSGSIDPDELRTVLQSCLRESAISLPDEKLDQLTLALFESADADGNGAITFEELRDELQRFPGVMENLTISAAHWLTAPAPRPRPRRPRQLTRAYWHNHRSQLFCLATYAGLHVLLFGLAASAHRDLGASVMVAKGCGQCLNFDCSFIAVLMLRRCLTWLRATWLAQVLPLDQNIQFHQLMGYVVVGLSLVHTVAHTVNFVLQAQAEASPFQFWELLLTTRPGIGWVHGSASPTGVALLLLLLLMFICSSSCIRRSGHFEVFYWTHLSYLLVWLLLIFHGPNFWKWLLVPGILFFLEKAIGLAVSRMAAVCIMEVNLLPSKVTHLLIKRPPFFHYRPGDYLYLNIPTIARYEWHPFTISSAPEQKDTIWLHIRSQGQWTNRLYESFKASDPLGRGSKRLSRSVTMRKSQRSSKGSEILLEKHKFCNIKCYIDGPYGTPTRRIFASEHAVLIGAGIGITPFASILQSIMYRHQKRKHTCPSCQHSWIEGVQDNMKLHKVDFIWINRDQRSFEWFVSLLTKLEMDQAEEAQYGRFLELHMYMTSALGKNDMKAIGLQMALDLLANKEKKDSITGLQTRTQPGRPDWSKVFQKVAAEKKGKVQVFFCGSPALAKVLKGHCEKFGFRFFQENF

**Q.** For C=CCN1C(=O)[C@@]2(Cc3ccccc31)N=C(c1ccc(OCCCO)cc1)O[C@H]2c1ccccc1, which z-score is on record?
**A.** The z-score was -2.65.

**Q.** With [N-]=[N+]=Nc1ccccc1[C@@H]1OC(c2ccc(OCCCO)cc2)=N[C@]1(CCS(=O)(=O)c1ccccc1)C(N)=O as the molecule, how does the z-score read?
**A.** The z-score was 0.903.

**Q.** With CN(C)C(=O)[C@@]1(CCS(=O)(=O)c2ccccc2)COC(c2ccc(OCCCO)cc2)=N1 as the molecule, how does the z-score read?
**A.** The z-score was -0.621.

**Q.** Which z-score does the source give for CCOC(=O)C[C@H]1[C@H](OC(=O)c2cc3ccccc3oc2=O)[C@@H](NC(=O)c2ccccc2)c2cc(OCCCO)ccc2N1C(=O)c1ccc2ccccc2n1 here?
**A.** The z-score was 1.44.

**Q.** C=CCOC(=O)[C@H]1[C@@H]2C(=O)O[C@@H](c3ccccc3)[C@@H](c3ccccc3)N2[C@@H](c2ccc(OCCOC(=O)[C@H]3C[C@H]4C(=O)N[C@@H](CCCCNC(C)=O)C(=O)N4[C@H]3c3cccc(OCCO)c3)cc2)[C@]12C(=O)Nc1ccccc12 was tested. Which z-score did it give?
**A.** The z-score was 0.8.

**Q.** For CC(C)C(CO)N1C(=O)[C@@H]2C3C(=O)OCCC/C=C\[C@H]3OC23C=CCN(CCN2CCOCC2)C(=O)[C@@H]13 (some centres undefined), which z-score is on record?
**A.** Its z-score is 1.4.

**Q.** For O=C(NCCN1CCOCC1)C1N=C(c2ccc(OCCCO)cc2)N(c2ccccc2)O1 (centres undefined), which z-score is on record?
**A.** Its z-score is -0.429.

**Q.** COC(=O)[C@@]1(Cc2ccccc2)[C@H]2c3cc(C(=O)N4CCCC4)n(Cc4ccc(S(C)(=O)=O)cc4)c3C[C@H]2CN1C(=O)c1ccccc1 was tested. Which z-score did it give?
**A.** The z-score was -1.9.

**Q.** For O=C1[C@@]23C=C(Br)[C@H](C[C@@H]2CCOC3)[C@@]12CO2, which z-score is on record?
**A.** The z-score was -0.34.

**Q.** With O=C(c1ccccc1)N1C(=O)[C@]2(COC(c3ccc(OCCCO)cc3)=N2)Cc2ccccc21 as the molecule, how does the z-score read?
**A.** The z-score was -1.69.

**Q.** Which z-score does the source give for Cc1nc2cc(Br)ccc2c(=O)o1 here?
**A.** Its z-score is 0.256.

**Q.** With CCCCC(CC)C(O)C1C=CC2C(=O)N(Cc3ccccc3)C(=O)C2N1n1cnnc1 (centres undefined) as the molecule, how does the z-score read?
**A.** Its z-score is -0.99.

**Q.** Which z-score does the source give for CC(C)C(O)C1C=CC2C(=O)NC(=O)C2N1Nc1ccc(Cl)cc1Cl (centres undefined) here?
**A.** The z-score was -3.83.

**Q.** With COCCOC(=O)N1C(=O)[C@@]2(c3ccccc31)[C@H](c1ccc(O)cc1)N1[C@H](c3ccccc3)[C@H](c3ccccc3)OC(=O)[C@H]1[C@@H]2C(=O)Nc1nc2ccccc2s1 as the molecule, how does the z-score read?
**A.** The z-score was 1.41.

**Q.** How did the z-score turn out when CC(C)C(=C=CC[C@@H](O)c1ccc(OCCO)cc1)C[C@@H](O)COCc1ccccc1 was run?
**A.** The z-score was -2.41.

**Q.** How did the z-score turn out when O=C1C2C=CC(C(O)Cc3ccccc3)N(n3cnnc3)C2C(=O)N1Cc1ccccc1 (centres undefined) was run?
**A.** Its z-score is -1.36.

**Q.** COCCOC(=O)N1C(=O)[C@@]2(c3cc(C#Cc4ccc(OC)cc4)ccc31)[C@H](c1ccc(O)cc1)N1[C@H](c3ccccc3)[C@H](c3ccccc3)OC(=O)[C@H]1[C@@H]2C(=O)N1CCc2cc(OC)c(OC)cc2C1 was tested. Which z-score did it give?
**A.** Its z-score is 1.08.

**Q.** How did the z-score turn out when COc1cc2c(cc1O)C(C1CC1)N(Cc1sc3ccccc3c1Cl)CC2 (centres undefined) was run?
**A.** The z-score was -3.45.

**Q.** How did the z-score turn out when CC(C)C(=C=CC[C@H](O)c1ccc(OCCO)cc1)CCO was run?
**A.** Its z-score is -1.96.

**Q.** CC(=O)NCCCC[C@@H]1NC(=O)[C@@H]2C[C@H](C(=O)NCCCCCNC(=O)CS)[C@H](c3cccc(OCCO)c3)N2C1=O was tested. Which z-score did it give?
**A.** The z-score was 0.0642.

From PubChem BioAssay
